Results taken from PubChem BioAssay (EPA / NIEHS).
Inconclusive results are not listed. Active and inactive are the calls of the source. Rule for the calls: active = hit-call score of the fitted dose curve at least 0.9, where 1 is the maximum; inconclusive = response in the unintended direction; inactive = score below 0.9.

target: Cellular tumor antigen p53 (Homo sapiens) (UniProt P04637); assay: TOX21_p53_BLA_p5_ratio: Tox21 HCT-116 p53 Agonism Beta-lactamase Assay, Ratio, Phase 5 (AID 2283599)
Method in brief: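 Beta-lactamase reporter ratio (blue 460 nm over green 530 nm, 405 nm excitation) after 2 h CCF4-AM loading, in HCT-116 cells exposed 16 h at 37 C to compounds pinned at 217-fold dilution. Increases relative to DMSO baseline scored.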

Chain of Cellular tumor antigen p53 (Homo sapiens) (P04637 whole entry, looked up): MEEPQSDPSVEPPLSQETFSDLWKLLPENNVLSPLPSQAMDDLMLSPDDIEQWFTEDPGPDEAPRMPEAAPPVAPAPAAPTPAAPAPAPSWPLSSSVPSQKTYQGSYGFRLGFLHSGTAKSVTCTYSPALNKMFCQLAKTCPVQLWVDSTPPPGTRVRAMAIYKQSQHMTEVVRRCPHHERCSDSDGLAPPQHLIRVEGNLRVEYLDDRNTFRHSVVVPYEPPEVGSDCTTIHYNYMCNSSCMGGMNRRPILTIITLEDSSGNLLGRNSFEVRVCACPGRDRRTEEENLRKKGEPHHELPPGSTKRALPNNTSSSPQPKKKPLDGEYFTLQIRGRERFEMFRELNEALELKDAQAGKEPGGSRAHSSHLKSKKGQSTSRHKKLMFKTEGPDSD

Structure (SMILES)	AC50	outcome
CCc1cc(SCc2sc(-c3ccc(C(F)(F)F)cc3)nc2CN2CCN(c3ccc(OC)cc3)CC2)ccc1OCC(=O)O	67 µM (active)	
CCOC(=O)COc1ccc2c(c1)CC(NCC(O)c1cccc(Cl)c1)CC2 (configuration not stated)		inactive
CCOc1cccc(-n2cc(C(=O)N3CCN(c4cc(C(=O)O)c5ccccc5c4)CC3)nc2-c2ccc(C)cc2)c1	58.1 µM (active)	
COCCOc1cc2cc(C(=O)NC3CCN(C(C)C)CC3)n(CC(=O)Nc3ccc(Cl)cn3)c2cn1		inactive

system: not listed separately; assay: TOX21_p53_BLA_p5_viability: Viability Assessment in the Tox21 HCT-116 p53 Agonism Beta-lactamase Assay, Phase 5 (AID 2283600)
Method in brief: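 HCT-116 p53 beta-lactamase reporter cells, 4000/well, were exposed to compound (pin transfer, 217-fold dilution) for 16 hours at 37C. Cellular ATP was read by CellTiter-Glo luminescence after 30 min at room temperature.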

Structure (SMILES)	outcome
COc1cccc(-c2ccc(/C=C\CN3CCCCCC3)cc2Cl)c1	inactive
CCCCCCCCO	inactive
Fc1ccccc1[C@@H](F)COC1CCC(Nc2ncnc3[nH]ncc23)CC1 (some centres not stated)	inactive
CCOC(=O)c1ccc(C2CCC(NC[C@H](O)COc3ccc(O)c(NS(C)(=O)=O)c3)CC2)cc1 (some centres not stated)	inactive
CCN(C(=O)c1cc(C)cc(OC[C@H](C)Nc2ccncc2)c1)C(C)C	inactive
Cc1ccc(O)cc1	inactive
CNS(=O)(=O)c1cc(C(=O)N2CCC(CCN3C4CCC3CC(n3c(C)nc5ccccc53)C4)(c3cccc(F)c3)CC2)c(Cl)cc1F (configuration not stated)	inactive
CC(C)CCO	inactive
CCCCC(CC)COC(=O)CCCCCCCCC(=O)OCC(CC)CCCC (configuration not stated)	inactive
CN(C)c1ccc(Cc2ccc(N(C)C)cc2)cc1	inactive
CCn1nc(Cc2ccccc2)cc1C1CCN(C[C@H]2C[C@H](N(C)[C@@H](C(=O)O)C(C)C)C[C@@H]2c2cccc(F)c2)CC1	inactive
CC(C)=CCC/C(C)=C/CO	inactive
CC(=O)c1ccc2c(c1)[C@H](NC(=O)c1ccc(F)cc1)[C@@H](O)C(C)(C)O2	inactive
